Experimental data taken from PubChem BioAssay (EPA / NIEHS).
The source holds several records for some structures; these can differ, active in one and inactive in another. The source made the active and inactive calls. How the source made its calls: active means hit-call score of the fitted dose curve at least 0.9, where 1 is the maximum; inactive means score below 0.9.

How the values were obtained:
[1] = ATG_E_Box_CIS: Attagene CIS-FACTORIAL HepG2 Assay for human Enhancer Box (E-box) (AID 2282936); conditions: HepG2 E-box cis-reporter transcription, actives raise or lower the signal
How it was run: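 Cells: HepG2 (human liver), transient MRTU transfection. Exposure 24 h. RNA → oligo(dT) RT → PCR → 6-FAM label → HpaI → CE. Activity fitted both directions relative to DMSO.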

[2] = ATG_M_61_CIS: Attagene CIS-FACTORIAL HepG2 Assay for M61 Transcription Factor (Internal Marker) (AID 2282937); conditions: HepG2 Attagene CIS-FACTORIAL M61 internal marker reporter; actives raise or lower the signal
How it was run: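 Readout is reporter mRNA by RT-PCR, fluorescent primer extension and capillary electrophoresis, with gain or loss fitted relative to DMSO. Transfected HepG2 cells carrying endogenous-TF-driven cis reporters were exposed to chemicals for 24 hours.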

[3] = ATG_M_19_CIS: Attagene CIS-FACTORIAL HepG2 Assay for M19 Transcription Factor (Internal Marker) (AID 2282939); conditions: HepG2 Attagene CIS-FACTORIAL M19 internal marker reporter; actives raise or lower the signal
How it was run: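 Transfect HepG2 with MRTU reporter library → dose chemical, 24 h → isolate total RNA, reverse-transcribe with oligo(dT) → PCR, 6-FAM label, HpaI cut (2 h, 37 C) → capillary electrophoresis. Bidirectional fit vs DMSO.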

[4] = ATG_ERE_CIS: Attagene CIS-FACTORIAL HepG2 Assay for Estrogen Response Element (ERE) (AID 2282940); conditions: HepG2 ERE cis-reporter, Attagene RNA transcript; actives raise or lower the signal
How it was run: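 Transient MRTU transfection of human HepG2; cis-element promoters; 24 h dosing; total RNA → RT (oligo dT) → PCR → 6-FAM primer extension → HpaI digest → CE fluorescence. Bidirectional fit, DMSO baseline.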

[5] = ATG_Ets_CIS: Attagene CIS-FACTORIAL HepG2 Assay for human Erythroblast Transformation Specific (ETS) (AID 2282941); conditions: HepG2 ETS cis-reporter transcription, actives raise or lower the signal
How it was run: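 HepG2 cells transiently transfected with cis-promoter reporter transcription units were dosed for 24 h; reporter mRNA was measured by RT-PCR, 6-FAM primer extension, HpaI digestion and capillary electrophoresis, with bidirectional fitting against DMSO baseline.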

[6] = target: Hepatocyte nuclear factor 3-beta (Homo sapiens) (UniProt Q9Y261); test: ATG_FoxA2_CIS: Attagene CIS-FACTORIAL HepG2 Assay for human Forkhead box A2 (FOXA2) (AID 2282942); conditions: HepG2 cis-reporter transcription factor activity, 24 h; actives raise or lower the signal
Chain of Hepatocyte nuclear factor 3-beta (Homo sapiens) (Q9Y261 whole entry, looked up): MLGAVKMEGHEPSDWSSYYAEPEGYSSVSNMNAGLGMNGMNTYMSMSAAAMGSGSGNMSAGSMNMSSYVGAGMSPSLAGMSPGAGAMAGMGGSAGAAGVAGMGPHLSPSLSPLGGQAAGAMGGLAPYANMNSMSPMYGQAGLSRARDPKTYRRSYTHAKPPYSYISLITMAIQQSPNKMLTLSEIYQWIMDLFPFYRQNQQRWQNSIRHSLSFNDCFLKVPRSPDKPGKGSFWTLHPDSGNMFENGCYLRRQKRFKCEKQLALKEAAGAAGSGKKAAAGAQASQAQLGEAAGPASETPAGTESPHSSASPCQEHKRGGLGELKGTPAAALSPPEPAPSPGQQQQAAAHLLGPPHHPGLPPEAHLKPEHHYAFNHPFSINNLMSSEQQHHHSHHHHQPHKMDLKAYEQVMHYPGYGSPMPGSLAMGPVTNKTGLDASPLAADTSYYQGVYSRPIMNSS
How it was run: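 Endogenous transcription factor activity is captured via cis-element-driven reporter transcripts in transfected HepG2. Total RNA taken at 24 h post-dosing; labelled RT-PCR products resolved by capillary electrophoresis. Gain or loss fitted versus DMSO.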

[7] = ATG_FoxO_CIS: Attagene CIS-FACTORIAL HepG2 Assay for human Forkhead box O (FoxO) (AID 2282943); conditions: HepG2 Attagene cis-reporter, FoxO element, mRNA; actives raise or lower the signal
How it was run: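 Endogenous transcription factor activity read from multiplexed cis-promoter reporter transcripts in transiently transfected HepG2, 24 h after dosing. Reporter RNA measured via RT-PCR plus capillary electrophoresis of FAM-labeled products; gain or loss relative to DMSO.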

[8] = ATG_GATA_CIS: Attagene CIS-FACTORIAL HepG2 Assay for human GATA Binding Protein (AID 2282944); conditions: HepG2 GATA cis-element reporter, Attagene multiplex mRNA; actives raise or lower the signal
How it was run: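 Transient MRTU transfection, HepG2, 24 h compound exposure. Total RNA → oligo(dT) RT → PCR → 6-FAM primer extension → HpaI cut → CE. Bidirectional fit vs DMSO.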

[9] = ATG_GLI_CIS: Attagene CIS-FACTORIAL HepG2 Assay for human Zinc Finger Protein GLI1 (AID 2282945); conditions: HepG2, Attagene cis-factorial reporter mRNA, GLI element; actives raise or lower the signal
How it was run: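 Bidirectional curve fits relative to DMSO, using reporter mRNA levels from RT-PCR plus capillary electrophoresis. Cells were HepG2 transiently carrying cis-regulated reporter constructs, harvested 24 h after dosing.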

[10] = ATG_EGR_CIS: Attagene CIS-FACTORIAL HepG2 Assay for human Early Growth Response 1 (EGR1) (AID 2282938); conditions: HepG2 Attagene CIS-FACTORIAL EGR reporter mRNA; actives raise or lower the signal
How it was run: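 After 24 h compound exposure, RNA from reporter-transfected HepG2 cells was reverse-transcribed, PCR-amplified, fluorescently labelled and resolved by capillary electrophoresis. EGR1 reporter transcript changes, up or down, were fitted against DMSO, reflecting endogenous transcription-factor activity.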

O=[N+]([O-])c1cc(C(F)(F)F)c(Cl)c([N+](=O)[O-])c1Nc1ncc(C(F)(F)F)cc1Cl
AC50 [1]: 15.2 µM (active)
outcome [1]: inactive
outcome [2]: inactive
outcome [3]: inactive
outcome [4]: inactive
outcome [5]: inactive
AC50 [6]: 20 µM (active)
outcome [6]: inactive
outcome [7]: inactive
outcome [8]: inactive
outcome [9]: inactive

CC[C@H](C)[C@H]1O[C@]2(C=C[C@@H]1C)C[C@@H]1C[C@@H](C/C=C(\C)[C@@H](O[C@H]3C[C@H](OC)[C@@H](O[C@H]4C[C@H](OC)[C@@H](NC)[C@H](C)O4)[C@H](C)O3)[C@@H](C)/C=C/C=C3\CO[C@@H]4[C@H](O)C(C)=C[C@@H](C(=O)O1)[C@]34O)O2
outcome [1]: inactive
outcome [2]: inactive
outcome [10]: inactive
outcome [3]: inactive
outcome [4]: inactive
outcome [5]: inactive
outcome [7]: inactive
outcome [8]: inactive
outcome [9]: inactive

CCOP(=S)(OCC)OC(Cl)C(Cl)(Cl)Cl (stereo not given)
outcome [1]: inactive
outcome [2]: inactive
outcome [10]: inactive
outcome [3]: inactive
outcome [5]: inactive
outcome [6]: inactive
outcome [7]: inactive
outcome [8]: inactive
outcome [9]: inactive

CNC(=O)ON=C(SC)C(=O)N(C)C
outcome [1]: inactive
outcome [2]: inactive
outcome [10]: inactive
outcome [3]: inactive
AC50 [4]: 15.7 µM (active)
outcome [5]: inactive
outcome [6]: inactive
outcome [7]: inactive
outcome [8]: inactive
outcome [9]: inactive

CCCOc1nn(C(=O)NS(=O)(=O)c2ccccc2C(=O)OC)c(=O)n1C
outcome [1]: inactive
outcome [2]: inactive
outcome [10]: inactive
outcome [3]: inactive
outcome [5]: inactive
outcome [6]: inactive
outcome [7]: inactive
outcome [8]: inactive
outcome [9]: inactive

COc1cc(OC)nc(Sc2cccc(Cl)c2C(=O)O)n1
outcome [1]: inactive
outcome [2]: inactive
outcome [10]: inactive
outcome [3]: inactive
outcome [5]: inactive
outcome [6]: inactive
outcome [7]: inactive
outcome [8]: inactive
outcome [9]: inactive

CCC(CC)Nc1c([N+](=O)[O-])cc(C)c(C)c1[N+](=O)[O-]
outcome [1]: inactive
outcome [2]: inactive
outcome [10]: inactive
outcome [3]: inactive
outcome [5]: inactive
outcome [6]: inactive
outcome [7]: inactive
outcome [8]: inactive
outcome [9]: inactive

CCc1cnc(C2=NC(C)(C(C)C)C(=O)N2)c(C(=O)O)c1 (stereo not given)
outcome [1]: inactive
outcome [2]: inactive
outcome [10]: inactive
outcome [3]: inactive
outcome [5]: inactive
outcome [7]: inactive
outcome [8]: inactive
outcome [9]: inactive

CC(C1CC1)C(O)(Cn1cncn1)c1ccc(Cl)cc1 (stereo not given)
outcome [1]: inactive
outcome [2]: inactive
outcome [10]: inactive
outcome [3]: inactive
outcome [5]: inactive
outcome [7]: inactive
outcome [8]: inactive
outcome [9]: inactive

CC(Oc1cccc(Cl)c1)C(=O)O (stereo not given)
outcome [1]: inactive
outcome [2]: inactive
outcome [10]: inactive
outcome [3]: inactive
outcome [5]: inactive
outcome [7]: inactive
outcome [8]: inactive
outcome [9]: inactive

CN(C)NC(=O)CCC(=O)O
outcome [1]: inactive
outcome [2]: inactive
outcome [10]: inactive
outcome [3]: inactive
outcome [5]: inactive
outcome [7]: inactive
outcome [8]: inactive
outcome [9]: inactive

CC1=NNC(=O)N(/N=C/c2cccnc2)C1
outcome [1]: inactive
outcome [2]: inactive
outcome [10]: inactive
outcome [3]: inactive
outcome [5]: inactive
outcome [7]: inactive
outcome [8]: inactive
outcome [9]: inactive

COP(=O)(OC)SCn1c(=O)oc2cc(Cl)cnc21
outcome [1]: inactive
outcome [2]: inactive
outcome [3]: inactive
outcome [4]: inactive
outcome [5]: inactive
outcome [7]: inactive
outcome [8]: inactive
outcome [9]: inactive

CNC(=O)Oc1cccc2c1OC(C)(C)O2
outcome [1]: inactive
outcome [2]: inactive
outcome [10]: inactive
outcome [3]: inactive
AC50 [4]: 29.5 µM (active)
AC50 [5]: 75.9 µM (active)
outcome [7]: inactive
outcome [8]: inactive
outcome [9]: inactive

Cc1cc(C2CC2)nc(Nc2ccccc2)n1
outcome [1]: inactive
outcome [2]: inactive
outcome [3]: inactive
AC50 [4]: 12.8 µM (active)
outcome [5]: inactive
AC50 [7]: 50 µM (active)
outcome [8]: inactive
outcome [9]: inactive

CCc1cccc(CC)c1N(COC)C(=O)CCl
outcome [1]: inactive
outcome [2]: inactive
outcome [10]: inactive
outcome [3]: inactive
outcome [4]: inactive
outcome [5]: inactive
outcome [7]: inactive
outcome [8]: inactive
outcome [9]: inactive
